# Reference: PubChem BioAssay AID1159580 (chemical genetic matrix, 2015)
# Where “and” joins values, the source holds several entries; their conditions need not be identical. Equal entries are not always repeated. Screen size: about 5,500 compounds; about 2,000 (36%) were called active. Another 18% or so got no clear call; they are omitted. Cut-off read from the data, not from the text of the source: active = normalized growth mostly below about 0.91 (no sharp cut-off); inconclusive = no clear call, values can overlap the other calls; inactive = mostly above about 0.92. This is one part of the list. Some structures have more than one record in an assay (separate samples or runs), and their calls can disagree.
# Assay: chemical genetic growth profiling, strain panel (AID 1159580);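 note: tested at 20 µM; growth read once vehicle control cultures reached saturation at 30 °C; 1 = growth at the plate median or of vehicle wells; lower values mean less growth of the strain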
# Settings: growth OD
smiles,measurement,setting,value
CN1CCN(CCCN2c3ccccc3Sc3ccc(C(F)(F)F)cc32)CC1,normalized growth,"S. cerevisiae deletion strains, locus YJR075W, strain HOC1, stronger effect = lower value",0.0765 (active) and 0.787 (active)
same,normalized growth,"S. cerevisiae deletion strains, locus YKL009W, strain mrt4, stronger effect = lower value",0.875 (active)
same,normalized growth,"S. cerevisiae deletion strains, locus YKL068W, stronger effect = lower value",0.984 (inactive)
same,normalized growth,"S. cerevisiae deletion strains, locus YKL085W, strain MDH1 (second series), stronger effect = lower value",0.957 (inactive)
same,normalized growth,"S. cerevisiae deletion strains, locus YKL085W, strain MDH1, stronger effect = lower value",0.957 (inactive)
same,normalized growth,"S. cerevisiae deletion strains, locus YKL160W, strain elf1, stronger effect = lower value",0.0849 (active)
same,normalized growth,"S. cerevisiae deletion strains, locus YKL190W, strain CNB1, stronger effect = lower value",0.0505 (active)
same,normalized growth,"S. cerevisiae deletion strains, locus YKR001C, strain vps1, stronger effect = lower value",0.0668 (active)
same,normalized growth,"S. cerevisiae deletion strains, locus YKR026C, strain gcn3, stronger effect = lower value",0.0825 (active)
same,normalized growth,"S. cerevisiae deletion strains, locus YKR091W, strain srl3, stronger effect = lower value",0.073 (active)
same,normalized growth,"S. cerevisiae deletion strains, locus YLL001W, strain dnm1, stronger effect = lower value",0.0784 (active)
same,normalized growth,"S. cerevisiae deletion strains, locus YLL026W, stronger effect = lower value",0.0619 (active)
same,normalized growth,"S. cerevisiae deletion strains, locus YLL041C, strain sdh2, stronger effect = lower value",0.0714 (active)
same,normalized growth,"S. cerevisiae deletion strains, locus YLR027C, strain aat2, stronger effect = lower value",0.0651 (active)
same,normalized growth,"S. cerevisiae deletion strains, locus YLR039C, strain RIC1, stronger effect = lower value",0.105 (active)
same,normalized growth,"S. cerevisiae deletion strains, locus YLR058C, strain SHM2, stronger effect = lower value",0.0587 (active)
same,normalized growth,"S. cerevisiae deletion strains, locus YLR102C, strain apc9, stronger effect = lower value",0.0738 (active)
same,normalized growth,"S. cerevisiae deletion strains, locus YLR113W, strain HOG1, stronger effect = lower value",0.941 (inactive)
same,normalized growth,"S. cerevisiae deletion strains, locus YLR221C, strain rsa3, stronger effect = lower value",0.0717 (active)
same,normalized growth,"S. cerevisiae deletion strains, locus YLR258W, strain gsy2, stronger effect = lower value",0.0705 (active)
same,normalized growth,"S. cerevisiae deletion strains, locus YLR262C, strain YPT6 (second series), stronger effect = lower value",0.0947 (active)
same,normalized growth,"S. cerevisiae deletion strains, locus YLR262C, strain YPT6, stronger effect = lower value",0.129 (active)
same,normalized growth,"S. cerevisiae deletion strains, locus YLR268W, strain sec22, stronger effect = lower value",0.0809 (active)
same,normalized growth,"S. cerevisiae deletion strains, locus YLR320W, strain mms22, stronger effect = lower value",0.0931 (active)
same,normalized growth,"S. cerevisiae deletion strains, locus YLR330W, strain CHS5, stronger effect = lower value",0.0585 (active)
same,normalized growth,"S. cerevisiae deletion strains, locus YLR342W, strain FKS1 (second series), stronger effect = lower value",0.0849 (active)
same,normalized growth,"S. cerevisiae deletion strains, locus YLR342W, strain FKS1, stronger effect = lower value",0.0733 (active)
same,normalized growth,"S. cerevisiae deletion strains, locus YLR357W, strain rsc2, stronger effect = lower value",0.148 (active)
same,normalized growth,"S. cerevisiae deletion strains, locus YLR370C, strain arc18, stronger effect = lower value",0.0604 (active)
same,normalized growth,"S. cerevisiae deletion strains, locus YLR371W, strain rom2, stronger effect = lower value",0.0675 (active)
same,normalized growth,"S. cerevisiae deletion strains, locus YLR384C, strain iki3, stronger effect = lower value",0.0666 (active)
same,normalized growth,"S. cerevisiae deletion strains, locus YLR418C, strain cdc73, stronger effect = lower value",0.125 (active)
same,normalized growth,"S. cerevisiae deletion strains, locus YML016C, strain PPZ1, stronger effect = lower value",0.0583 (active)
same,normalized growth,"S. cerevisiae deletion strains, locus YML032C, strain rad52, stronger effect = lower value",0.0831 (active)
same,normalized growth,"S. cerevisiae deletion strains, locus YML120C, strain ndi1, stronger effect = lower value",0.0683 (active)
same,normalized growth,"S. cerevisiae deletion strains, locus YML124C, strain tub3, stronger effect = lower value",0.0843 (active)
same,normalized growth,"S. cerevisiae deletion strains, locus YMR058W, strain fet3, stronger effect = lower value",0.0611 (active)
same,normalized growth,"S. cerevisiae deletion strains, locus YMR078C, strain ctf18, stronger effect = lower value",0.239 (active)
same,normalized growth,"S. cerevisiae deletion strains, locus YMR125W, strain sto1, stronger effect = lower value",0.0897 (active)
same,normalized growth,"S. cerevisiae deletion strains, locus YMR129W, stronger effect = lower value",0.061 (active)
same,normalized growth,"S. cerevisiae deletion strains, locus YMR205C, strain PFK2, stronger effect = lower value",0.199 (active)
same,normalized growth,"S. cerevisiae deletion strains, locus YMR223W, strain ubp8, stronger effect = lower value",0.0945 (active)
same,normalized growth,"S. cerevisiae deletion strains, locus YMR231W, strain pep5, stronger effect = lower value",0.0666 (active)
same,normalized growth,"S. cerevisiae deletion strains, locus YMR263W, strain SAP30, stronger effect = lower value",0.122 (active) and 1 (inactive)
same,normalized growth,"S. cerevisiae deletion strains, locus YMR307W, strain GAS1, stronger effect = lower value",0.122 (active) and 0.848 (active)
same,normalized growth,"S. cerevisiae deletion strains, locus YNL067W, strain RPL9B, stronger effect = lower value",0.0685 (active)
same,normalized growth,"S. cerevisiae deletion strains, locus YNL071W, strain lat1, stronger effect = lower value",0.0775 (active)
same,normalized growth,"S. cerevisiae deletion strains, locus YNL128W, strain TEP1, stronger effect = lower value",0.0773 (active)
same,normalized growth,"S. cerevisiae deletion strains, locus YNL153C, strain GIM3, stronger effect = lower value",0.0603 (active) and 0.583 (active)
same,normalized growth,"S. cerevisiae deletion strains, locus YNL175C, strain NOP13, stronger effect = lower value",1.15 [resistant] (active)
same,normalized growth,"S. cerevisiae deletion strains, locus YNL183C, strain NPR1, stronger effect = lower value",0.91 (inactive)
same,normalized growth,"S. cerevisiae deletion strains, locus YNL197C, strain WHI3, stronger effect = lower value",1.08 (inactive)
same,normalized growth,"S. cerevisiae deletion strains, locus YNL209W, strain ssb2, stronger effect = lower value",0.0693 (active)
same,normalized growth,"S. cerevisiae deletion strains, locus YNL224C, strain SQS1, stronger effect = lower value",1.11 [resistant] (active)
same,normalized growth,"S. cerevisiae deletion strains, locus YNL233W, strain BNI4, stronger effect = lower value",0.0609 (active)
same,normalized growth,"S. cerevisiae deletion strains, locus YNL248C, strain rpa49, stronger effect = lower value",0.102 (active)
same,normalized growth,"S. cerevisiae deletion strains, locus YNL250W, strain rad50, stronger effect = lower value",0.968 (inactive)
same,normalized growth,"S. cerevisiae deletion strains, locus YNL271C, strain bni1, stronger effect = lower value",0.982 (inactive)
same,normalized growth,"S. cerevisiae deletion strains, locus YNL298W, strain CLA4, stronger effect = lower value",0.938 (inactive)
same,normalized growth,"S. cerevisiae deletion strains, locus YNL307C, strain MCK1, stronger effect = lower value",0.0726 (active)
same,normalized growth,"S. cerevisiae deletion strains, locus YNL322C, strain KRE1 (second series), stronger effect = lower value",0.978 (inactive)
same,normalized growth,"S. cerevisiae deletion strains, locus YNL322C, strain KRE1, stronger effect = lower value",0.0571 (active)
same,normalized growth,"S. cerevisiae deletion strains, locus YNR049C, strain mso1, stronger effect = lower value",0.0676 (active)
same,normalized growth,"S. cerevisiae deletion strains, locus YNR052C, strain pop2, stronger effect = lower value",0.0713 (active)
same,normalized growth,"S. cerevisiae deletion strains, locus YOL006C, strain TOP1, stronger effect = lower value",0.119 (active)
same,normalized growth,"S. cerevisiae deletion strains, locus YOL012C, strain htz1",0.176 (active)
same,normalized growth,"S. cerevisiae deletion strains, locus YOL147C, strain pex11, stronger effect = lower value",0.0736 (active)
same,normalized growth,"S. cerevisiae deletion strains, locus YOR001W, strain rrp6, stronger effect = lower value",0.0923 (active)
same,normalized growth,"S. cerevisiae deletion strains, locus YOR061W, strain CKA2, stronger effect = lower value",0.0554 (active)
same,normalized growth,"S. cerevisiae deletion strains, locus YOR069W, strain VPS5, stronger effect = lower value",0.112 (active)
same,normalized growth,"S. cerevisiae deletion strains, locus YOR070C, strain gyp1, stronger effect = lower value",0.0657 (active)
same,normalized growth,"S. cerevisiae deletion strains, locus YOR080W, strain dia2, stronger effect = lower value",0.0771 (active)
same,normalized growth,"S. cerevisiae deletion strains, locus YOR083W, strain WHI5 (second series), stronger effect = lower value",0.748 (active)
same,normalized growth,"S. cerevisiae deletion strains, locus YOR083W, strain WHI5, stronger effect = lower value",0.0778 (active)
same,normalized growth,"S. cerevisiae deletion strains, locus YOR106W, strain vam3, stronger effect = lower value",0.0723 (active)
same,normalized growth,"S. cerevisiae deletion strains, locus YOR136W, strain idh2, stronger effect = lower value",0.0795 (active)
same,normalized growth,"S. cerevisiae deletion strains, locus YOR144C, strain elg1, stronger effect = lower value",0.0731 (active)
same,normalized growth,"S. cerevisiae deletion strains, locus YOR184W, strain ser1, stronger effect = lower value",0.0849 (active)
same,normalized growth,"S. cerevisiae deletion strains, locus YOR231W, strain MKK1, stronger effect = lower value",0.939 (inactive)
same,normalized growth,"S. cerevisiae deletion strains, locus YOR265W, strain rbl2, stronger effect = lower value",0.0652 (active)
same,normalized growth,"S. cerevisiae deletion strains, locus YOR270C, strain vph1, stronger effect = lower value",0.136 (active)
same,normalized growth,"S. cerevisiae deletion strains, locus YOR290C, strain snf2, stronger effect = lower value",0.0834 (active)
same,normalized growth,"S. cerevisiae deletion strains, locus YOR316C, strain cot1, stronger effect = lower value",0.0693 (active)
same,normalized growth,"S. cerevisiae deletion strains, locus YPL051W, strain arl3, stronger effect = lower value",0.12 (active)
same,normalized growth,"S. cerevisiae deletion strains, locus YPL055C, strain LGE1, stronger effect = lower value",0.072 (active) and 0.65 (active)
same,normalized growth,"S. cerevisiae deletion strains, locus YPL078C, strain atp4, stronger effect = lower value",0.161 (active)
same,normalized growth,"S. cerevisiae deletion strains, locus YPL106C, strain sse1, stronger effect = lower value",0.104 (active)
same,normalized growth,"S. cerevisiae deletion strains, locus YPL240C, strain hsp82, stronger effect = lower value",0.0671 (active)
same,normalized growth,"S. cerevisiae deletion strains, locus YPL241C, strain CIN2, stronger effect = lower value",0.0575 (active)
same,normalized growth,"S. cerevisiae deletion strains, locus YPL256C, strain CLN2, stronger effect = lower value",0.914 (inactive)
same,normalized growth,"S. cerevisiae deletion strains, locus YPR119W, strain clb2, stronger effect = lower value",0.079 (active)
same,normalized growth,"S. cerevisiae deletion strains, locus YPR141C, strain kar3, stronger effect = lower value",0.98 (inactive)
same,normalized growth,"S. cerevisiae deletion strains, locus YPR163C, strain tif3, stronger effect = lower value",0.0727 (active)
same,normalized growth,"S. cerevisiae deletion strains, locus YPR167C, strain met16, stronger effect = lower value",0.0761 (active)
same,normalized growth,"S. cerevisiae deletion strains, strain wtn01, stronger effect = lower value",0.073 (active)
same,normalized growth,"S. cerevisiae strains, strain wild type, stronger effect = lower value",0.0552 (active)
